Test results from the supplement of paper PMC8387472.
Where a name gives a salt, the structure may show the parent alone. ± gives the standard deviation of the averaged measurements.

test system: mESC LDLR-Dup GFP reporter (SpCas9 MH-deletion repair); assay: fraction of GFP+ cells relative to DMSO control (fold change); higher = more MH-deletion repair to in-frame LDLR (or more editing); settings: 2 µM; 7 days post-transfection

Row | Compound | fraction of GFP+ cells
1 | COc1ccc(CCNCc2ccc(OCc3ccc(Cl)nc3)c(OC)c2)cc1OC | 1.56 ± 0.28
2 | CCCCCCCCC/C(=C\C1=C(C)C(=O)C(OC)=C(OC)C1=O)C(=O)O | 1.19 ± 0.5
3 | CCc1ccc(/C=C2/SC(=S)NC2=O)cc1 | 0.853 ± 0.25
4 | O=c1c(O)c(-c2ccc(O)c(O)c2)oc2cc(O)cc(O)c12 [Quercetin] | 1.4 ± 0.93
5 | NC(=O)C1CCCc2c1[nH]c1ccc(Cl)cc21 (stereo unspecified) [Selisistat (EX 527)] | 1.18 ± 0.47
6 | Cc1cn([C@H]2O[C@@H](CO)[C@H](O)[C@H]2F)c(=O)[nH]c1=O [Clevudine] | 0.898 ± 0.28
7 | CC(C)[C@H](CO)Nc1nc(Nc2cccc(Cl)c2)c2ncn(C(C)C)c2n1 [Purvalanol A] | 0.716 ± 0.095
8 | O=C(Nc1ccccc1-c1cn2c(CN3CCNCC3)csc2n1)c1cnc2ccccc2n1 | 1.19 ± 0.68
9 | S=P(N1CC1)(N1CC1)N1CC1 [Thiotepa] | 0.905 ± 0.27
10 | CC(=O)c1cc([N+](=O)[O-])c(Sc2ccc(F)cc2F)s1 | 0.785 ± 0.22
11 | N#CSc1cc(SC#N)c(N)nc1N | 1.23 ± 0.14
12 | N=C1CCCN1Cc1[nH]c(=O)[nH]c(=O)c1Cl [Tipiracil hydrochloride] | 0.837 ± 0.26
13 | CC(=O)NCC(=O)N1[C@@H]2CC[C@H]1c1ccc(Nc3ncc(C(F)(F)F)c(NC4CCC4)n3)cc12 | 1.27 ± 0.73
14 | CN(C)Cc1ccc(-c2nc3cccc4c3n2CCNC4=O)cc1 | 0.517 ± 0.015
15 | O=C(NCCS(=O)(=O)c1ccc(C(F)(F)F)cn1)c1ccc(Cl)cc1 | 1.39 ± 0.63
16 | Cn1cc(-c2ccc3c(c2)CCN3C(=O)Cc2cccc(C(F)(F)F)c2)c2c(N)ncnc21 | 0.644 ± 0.25
